The text below walks through data of PubChem BioAssay (Tox21).

A number with no mark means an inactive call. Inconclusive results are not listed. The source made the active and inactive calls. The call rests on the fitted dose curve; in most records, active means well fitted curve in the direction sought with a large enough effect in the repeat runs; inconclusive means weak or mixed curves; inactive means no such curve, though single readings can be large; an effect the other way counts as inactive or inconclusive.

The nature of assay [1]: qHTS RealTime-Glo MT Cell Viability Assay in HEK293 cells - 0 hour (AID 1224880). Further: top concentration of the series differs between compounds; nearly all actives have a fitted effect of over 45% in size. A digest of the protocol: (§1)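 Kinetic, non-lysing viability readout. Seed HEK293 (600/well) with reagent, incubate 5 h at 37 C/5% CO2, pin 23 nL compound in DMSO, incubate at 37 C, read luminescence at 0, 8, 16, 24, 32, 40 h.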
Assay [2] can be described thus: A CellTox Green Cytotoxicity Assay to monitor cytotoxicity in HEK293 cells - 32 hour (AID 1224881). Further: nearly all actives have a fitted effect of over 40% in size. Further: potency means the concentration at half of the fitted maximal effect. A digest of the protocol: (§2)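 Real-time, in one plate: 600 HEK293 cells/well with dead-cell DNA dye, pinned compound after 5 h, 37 C incubation over 40 h; viable cells give no appreciable fluorescence.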
Assay [3] in a line: A CellTox Green Cytotoxicity Assay to monitor cytotoxicity in HepG2 cells - 32 hour (AID 1224883). Further: nearly all actives have a fitted effect of over 50% in size. Further: potency means the concentration at half of the fitted maximal effect. The method, boiled down:
(§3)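 Cytotoxicity was tracked as dead-cell DNA fluorescence in HepG2 cells treated with test compounds at 37 C; each time-point value comes from one kinetic series spanning 0, 8, 16, 24, 32 and 40 h.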

Assay [4] is described as follows: A CellTox Green Cytotoxicity Assay to monitor cytotoxicity in HEK293 cells - 8 hour (AID 1224884). Further: nearly all actives have a fitted effect of over 35% in size. Further: potency means the concentration at half of the fitted maximal effect. A digest of the protocol:
as §2

Assay [5] in a line: qHTS RealTime-Glo MT Cell Viability Assay in HepG2 cells - 16 hour (AID 1224885). Further: nearly all actives have a fitted effect of over 50% in size. The method, boiled down:
(§4)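 HepG2 cells (600/well) were dispensed with RealTime-Glo reagents, incubated 5 h at 37 °C, then treated with compounds in DMSO for up to 40 h. Nonlytic NanoLuc luminescence reflecting viable cells was read at each stated time point.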

Assay [6] is described as follows: qHTS RealTime-Glo MT Cell Viability Assay in HEK293 cells - 24 hour (AID 1224886). Further: nearly all actives have a fitted effect of over 50% in size. Further: potency means the concentration at half of the fitted maximal effect. On activity change, negative = cytotoxicity: top concentration of the series differs between compounds. The method, boiled down: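 HEK293 cells seeded with NanoLuc/prosubstrate reagent, rested 5 h at 37 C, then dosed and kept at 37 C up to 40 h. Nonlytic real-time luminescence from viable cells read at 0, 8, 16, 24, 32 and 40 h.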
A short description of assay [7]: qHTS RealTime-Glo MT Cell Viability Assay in HEK293 cells - 8 hour (AID 1224887). Further: nearly all actives have a fitted effect of over 50% in size. Further: potency means the concentration at half of the fitted maximal effect. On activity change, negative = cytotoxicity: top concentration of the series differs between compounds. A digest of the protocol: as §1
Assay [8] is described as follows: A CellTox Green Cytotoxicity Assay to monitor cytotoxicity in HEK293 cells - 16 hour (AID 1224888). Further: nearly all actives have a fitted effect of over 35% in size. Further: potency means the concentration at half of the fitted maximal effect. A digest of the protocol:
as §2

Assay [9] can be described thus: qHTS RealTime-Glo MT Cell Viability Assay in HepG2 cells - 0 hour (AID 1224889). Further: nearly all actives have a fitted effect of over 50% in size. Further: potency means the concentration at half of the fitted maximal effect. The method, boiled down:
as §4

Assay [10] can be described thus: A CellTox Green Cytotoxicity Assay to monitor cytotoxicity in HepG2 cells - 0 hour (AID 1224882). Further: nearly all actives have a fitted effect of over 35% in size. A digest of the protocol:
as §3
On the % scale 0 is the no-effect control and ±100 the full control effect.

Regarding `O=C(CCCN1CCC(O)(c2ccc(Br)cc2)CC1)c1ccc(F)cc1`, the Potency result in [1], in assay [2], in [4], in [5], in assay [8] and in assay [9] was “inactive” each time. The Potency is 26.8 µM (active) in [3], 10.7 µM (active) in [6] and 8.49 µM (active) in assay [7].
`CC1=CC(=O)CC(C)(C)C1(O)/C=C/C(C)=C\C(=O)O` (centres undefined): the Potency result in assay [1], in [2], in assay [4], in assay [5], in assay [6] and in assay [7] was “inactive” in each case. Besides, the Potency result in assay [8] and in assay [9] was “inactive” each time.
Regarding `CC(C)(CCl)c1ccccc1`, the Potency entry in [1], in [2], in assay [3], in [4], in assay [5] and in assay [6] was “inactive” in each case. The Potency entry in [7], in assay [8] and in assay [9] was “inactive” throughout.
On to `CN(C(=O)C(Cl)Cl)c1ccc(OC(=O)c2ccco2)cc1`, for which the Potency result in assay [1], in assay [2], in [4], in assay [5], in assay [6] and in assay [7] was “inactive” in each case. The Potency entry in [8] and in assay [9] was “inactive” throughout.
In the case of `O=C(OCCOCCO)c1ccccc1Nc1cccc(C(F)(F)F)c1`, the Potency entry in assay [1], in [2], in [4], in [5], in [6] and in assay [8] was “inactive” throughout.
As to `Cc1c(C(=O)NN2CCCCC2)nn(-c2ccc(Cl)cc2Cl)c1-c1ccc(Cl)cc1`, the Potency result in assay [1], in assay [2], in [3], in [4], in assay [5] and in assay [8] was “inactive” each time.
For `CCCOCCOCCO`, the Potency result in [1], in [2], in assay [4], in assay [5], in [6] and in [7] was “inactive” in each case. The Potency result in assay [8] and in [9] was “inactive” each time.
Turning to `C=CCCCCCCCCCCCCCCCC`, the values for the activity change, negative = cytotoxicity in assay [1] and in assay [6] were -0.1% [at 6.97 µM] and -6.06% [at 6.97 µM], respectively. The figures for the cytotoxicity increase in [2] and in assay [4] were -2.25% [at 6.97 µM] and -6.36% [at 6.97 µM], respectively. Further, the cytotoxicity in assay [10] is -13.6% [at 6.97 µM]. In addition, the activity change, negative = cytotoxic in [5] was -8.12% [at 6.97 µM]. In addition, the activity change in [8] was -0.39% [at 6.97 µM, active compounds read high].
For `O=C(CCCCCCC(=O)Nc1ccccc1)NO`, the Potency result in assay [1], in assay [2], in assay [10], in [4], in [8] and in assay [9] was “inactive” each time. Also, the Potency in assay [6] is 2.39 µM (active).
For `C/C(=N/NC(=O)c1ccncc1)C(=O)O`, the Potency entry in assay [1], in assay [2], in assay [4], in assay [5], in [6] and in assay [7] was “inactive” throughout. Also, the Potency result in assay [8] was “inactive”.
For `CCOC(=O)N1CCC(n2c(=O)[nH]c3cc(Cl)ccc32)CC1`, the Potency entry in assay [1], in assay [2], in assay [10], in assay [4], in assay [5] and in [8] was “inactive” in each case. Also, the Potency result in assay [9] was “inactive”.
For `CCOC(=O)OCC`, the Potency entry in assay [1], in assay [2], in assay [10], in [4], in assay [5] and in assay [6] was “inactive” throughout. Further, the Potency entry in assay [8] is “inactive”.
As for `Cc1occc1C(=O)Nc1ccc(C(=O)N2CCC(F)(F)/C(=C\C(=O)N3CCC(N4CCCCC4)CC3)c3ccccc32)cc1`, the Potency entry in assay [1], in [2], in assay [10], in assay [4], in assay [5] and in [8] was “inactive” throughout. Further, in assay [9], the Potency result is “inactive”. Moreover, in assay [6], the Potency was 5.43 µM (active).
Take `CCCCCCCCCCCCCCC[C@H](O)[C@@H](N)CO`: the Potency result in assay [1] and in assay [9] was “inactive” throughout. Further, the Potency in assay [2] was 21.3 µM (active); in assay [3] it was 26.8 µM (active); in [4], 23.9 µM (active); in [6] it was 21.3 µM (active); in [7], 23.9 µM (active); in assay [8], 21.3 µM (active).
`O=S1OCCO1`: the Potency entry in assay [1], in assay [2], in assay [10], in assay [4], in [5] and in assay [6] was “inactive” throughout. Besides, the Potency result in [7], in [8] and in [9] was “inactive” throughout.
Turning to `Nc1ccc(C(=O)OCCCOC(=O)c2ccc(N)cc2)cc1`, the Potency entry in assay [1], in [2], in assay [4], in assay [5], in [8] and in assay [9] was “inactive” in each case. The Potency in [6] was 43.6 µM (active).
Turning to `O=C(C(=O)c1ccccc1)c1ccccc1`, the Potency result in assay [2], in assay [10], in assay [3], in [4], in [5] and in assay [6] was “inactive” throughout. Moreover, the Potency entry in [7], in assay [8] and in assay [9] was “inactive” in each case.
As to `CCCCCCCCCCCC[N+](C)(C)CC(=O)[O-]`, the Potency result in [1], in assay [5], in assay [6], in assay [7] and in [9] was “inactive” in each case.
In the case of `COC(=O)c1cc(S(N)(=O)=O)ccc1OC`, the Potency result in assay [2], in assay [10], in [3], in [4], in [5] and in assay [6] was “inactive” in each case. For the same compound, the Potency entry in assay [7], in assay [8] and in assay [9] was “inactive” in each case.
`O=C(O)c1ccccc1NCCc1ccccc1`: the Potency result in assay [2], in assay [10], in assay [3], in assay [4], in assay [5] and in assay [6] was “inactive” each time. The Potency entry in assay [7], in assay [8] and in [9] was “inactive” each time.
In the case of `CCCCC(=O)O[C@]1(C(=O)CO)CC[C@H]2[C@@H]3CCC4=CC(=O)CC[C@]4(C)[C@H]3[C@@H](O)C[C@@]21C`, the Potency entry in [2], in assay [10], in assay [3], in [4], in [5] and in assay [6] was “inactive” in each case. For the same compound, the Potency result in assay [7] and in [8] was “inactive” each time. Also, the Potency in [9] was 9.52 µM (active).
Consider `O=Cc1c(Cl)cccc1Cl`, for which the Potency entry in [2], in assay [10], in assay [3], in assay [4], in assay [5] and in assay [6] was “inactive” in each case. Also, the Potency entry in assay [7], in assay [8] and in [9] was “inactive” throughout.
In the case of `CCOC(=O)c1ccccc1C`, the Potency result in [2], in assay [10], in assay [3], in assay [4], in assay [5] and in assay [6] was “inactive” each time. Moreover, the Potency result in [7], in [8] and in assay [9] was “inactive” throughout.
On to `CCCCCC=CCC=CCCCCCCCC(=O)OCC`, for which the Potency entry in assay [2], in assay [10], in assay [3], in [4], in assay [5] and in [6] was “inactive” each time. In addition, the Potency entry in assay [7], in [8] and in assay [9] was “inactive” throughout.
